Rows were chosen to be rich in hits. Some 28% of all compounds tested hit in one or more screens of this group.
CYP2C9 inhib – inhibitors of human CYP2C9; P11712; CYP2C9 Supersomes, luciferin-H conversion, luminescence; inhibition, % at 5 µM; 96,000 compounds, 20% hits;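 active = blocking of liver enzyme CYP2C9 beyond about 50% at 5 µM, limit read from the data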
CYP2C19 inh – human CYP2C19 inhibition; inhibition, % at 5 µM; AID 778; P33261; 96,000 compounds, 21% hits; CYP2C19 Supersomes, luciferin-H EGE luminescence, 30 min;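 active = CYP2C19 inhibition above a set limit at 5 µM in the primary screen, cut at about 50% in these data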
Target sequence (P33261 whole entry, looked up): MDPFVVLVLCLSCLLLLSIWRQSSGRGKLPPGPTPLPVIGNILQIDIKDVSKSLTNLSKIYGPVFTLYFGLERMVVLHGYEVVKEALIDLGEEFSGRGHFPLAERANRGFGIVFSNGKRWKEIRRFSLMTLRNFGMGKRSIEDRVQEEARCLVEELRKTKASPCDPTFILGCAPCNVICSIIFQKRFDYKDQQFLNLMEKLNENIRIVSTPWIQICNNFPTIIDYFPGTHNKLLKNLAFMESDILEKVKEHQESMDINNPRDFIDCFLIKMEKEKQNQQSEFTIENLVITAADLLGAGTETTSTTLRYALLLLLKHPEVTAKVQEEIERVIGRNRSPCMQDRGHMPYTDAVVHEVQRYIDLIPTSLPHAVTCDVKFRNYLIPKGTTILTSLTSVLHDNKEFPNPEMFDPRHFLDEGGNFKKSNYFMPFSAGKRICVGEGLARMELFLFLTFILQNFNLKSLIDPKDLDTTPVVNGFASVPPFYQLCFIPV
CYP2C9 activ – CYP2C9 (human) activation; 96,000 compounds, 1.4% hits; recombinant CYP2C9, luciferin-H conversion, luminescence; hits give high values; factor 1 = untreated enzyme, 0 = blocked; activation factor at 5 µM;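 active = activation factor of 2 or more for CYP2C9 at a 5 µM dose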
CYP2C19 activ – activators of human cytochrome P450 2C19; P33261; recombinant CYP2C19, luciferin-H EGE luminescence; hits give high values; 0 = fully inhibited enzyme, 1 = untreated enzyme; activation factor at 5 µM; 96,000 tested, under 10 active;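 active = activation factor of at least 2 at 5 µM in the primary screen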
Plk1 PBD FP – inhibitors of human Plk1 polo box domain binding | P53350 | Plk1 PBD phosphopeptide binding, fluorescence polarization | inhibition, %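 (tested at about 20 µM)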 | 97,000 compounds, 0.13% hits | AID 693; in the data active = inhibition above about 34%, passing the limit was not always enough
PLK1 kinase inh – blocks human PLK1 kinase activity; P53350; recombinant PLK1 kinase, TR-FRET peptide phosphorylation; inhibition, % at 10 µM; 97,000 compounds, 0.53% hits;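 active = inhibition of 50% or more in the single-concentration screen; inactive = inhibition below 50%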
Hits are given with their value; . = inactive; / = no result shown.

SMILES	CYP2C9 inhib	CYP2C19 inh	CYP2C9 activ	CYP2C19 activ	Plk1 PBD FP	PLK1 kinase inh
Cn1c(=O)c(=O)n(C)c2cc(S(=O)(=O)N3CCc4ccccc43)ccc21	54	.	.	.	.	.
COc1cccc(-c2cc(C(=O)N3C(C)CCCC3C)no2)c1 (stereo not given)	.	.	.	.	.	.
Cc1ccc(-n2nnnc2SCC(=O)N2CCc3ccccc3C2)cc1	/	/	/	/	.	.
O=C(/C=C/c1ccc([N+](=O)[O-])cc1)NCC1CCCO1 (stereo not given)	.	.	.	.	.	.
CCOc1ccc(Br)cc1S(=O)(=O)N1CC(C)OC(C)C1 (stereo not given)	.	88	.	.	.	.
O=S(=O)(N1CCCCCC1)N1CCN(S(=O)(=O)N2CCOCC2)CC1	.	.	.	.	.	.
COc1ccc(C2(O)CCN(C(=O)NC3CCCCC3)CC2)cc1	.	.	.	.	.	.
O=C(CN(Cc1ccco1)C(=O)CCC(=O)Nc1ccccn1)NCCc1ccccc1	58	69	.	.	.	.
O=C(C1CC1)N1CCc2cc(S(=O)(=O)NCC3COc4ccccc4O3)ccc21 (stereo not given)	52	72	.	.	.	.
CCOC(=O)CCCOC(=O)c1ccc(S(=O)(=O)N(C)C)cc1	/	/	/	/	.	.
CCOC(=O)CNc1c(-c2ccccc2)nc2ccc(Cl)cn12	.	58	.	.	.	.
N#CC1=C2SCN(c3ccccc3)CN2C(=O)CC1c1c(Cl)cccc1Cl (stereo not given)	88	.	.	.	.	.
Cc1nn(C(=O)C2CC2)c(C)c1Sc1ccc(Cl)cc1	/	/	/	/	.	.
CCOc1ccc2nc(SCC(=O)c3cccs3)sc2c1	.	55	.	.	.	.
O=c1c2cc(F)ccc2[nH]c(=S)n1CCCN1CCOCC1	.	66.7	.	.	.	.
Cc1nc2ncnn2c(C)c1Cc1ccccc1Cl	.	87	.	.	.	.
CSC1=C(C#N)C(c2ccc3c(c2)OCO3)C2=C(CCCC2=O)N1 (stereo not given)	/	/	/	/	.	.
Cn1c(Cn2nnc3ccccc32)nnc1SCC(=O)N1c2ccccc2Sc2ccccc21	52	.	.	.	.	.
COc1cc(OC)cc(-c2ncc3ccccn23)c1	/	/	/	/	.	.
Cc1ccc(N(CC(=O)N2CC(=O)Nc3ccccc32)S(=O)(=O)c2ccc3c(c2)OCCO3)cc1	/	/	/	/	.	.
C=CCn1c(SCC(=O)Nc2sc3c(c2C#N)CCC3)nnc1C1COc2ccccc2O1 (stereo not given)	66	.	.	.	.	.
OC(COCC1COc2ccccc2O1)CN1CCN(c2ccccc2F)CC1 (stereo not given)	.	.	.	.	.	.
CN(C(=O)c1ccc2c(c1)OCO2)C1(C(=O)NC2CCCC2)CCCCC1	.	.	.	.	/	/
CCOc1ccc2[nH]cc(C(=O)N3CCN(C4CCCCC4)CC3)c(=O)c2c1	/	/	/	/	.	.
CC(C)c1nc(NCC2CCCO2)c(C#N)c2c1COC(C)(C)C2 (stereo not given)	82	54	.	.	.	.
SMILES	CYP2C9 inhib	CYP2C19 inh	CYP2C9 activ	CYP2C19 activ	Plk1 PBD FP	PLK1 kinase inh
CCOc1ccc2nc(SCC(=O)c3ccc(Cl)s3)sc2c1	.	.	.	.	.	.
Cn1ncc(Cl)c1C(=O)Nc1cccc(Cl)c1	/	/	/	/	.	.
Cc1c(C2N3CC4(C)CN2CC(C)(C3)C4=O)c2ccccc2n1C (stereo not given)	.	.	.	.	/	/
Cc1nn(-c2cc(N3CCCC3)ccc2[N+](=O)[O-])c(=O)c2ccccc12	.	.	.	.	.	.
CCOc1cc(NS(=O)(=O)c2ccc(NC(C)=O)cc2)c(OCC)cc1NC(=O)C(C)C	.	.	.	.	.	.
Cn1c(/C(C#N)=C/C2CC=CCC2)nc2ccccc21 (stereo not given)	.	58.0	.	.	.	.
COC(=O)c1c(NC(=O)CSc2nnc(-c3ccco3)n2Cc2ccccc2)sc(C)c1C	62	.	.	.	.	.
COc1ccc(Cc2nnc(SCC(=O)N3CCc4ccccc4C3)o2)cc1	.	.	.	.	.	.
Cn1c(=O)[nH]c(=O)c2c1nc(N1CCCCCC1)n2CCSc1nc2ccccc2[nH]1	.	.	.	.	.	.
O=[N+]([O-])c1cccnc1N1CCCCC1	.	.	.	.	.	.
CCOc1ccc2c(c1)C(c1ccccc1)=NNC(c1ccccc1)=N2	/	/	/	/	.	.
Cn1c(SCC(=O)Nc2sc3c(c2C#N)CCC3)nnc1C1COc2ccccc2O1 (stereo not given)	67	.	.	.	.	.
COc1ccc(N2CCN(C(=O)CCCSc3nc4ccccc4[nH]3)CC2)cc1	.	.	.	.	.	.
CCC1CCCCN1C(=O)CSc1nc2c([nH]c3ccccc32)c(=O)n1C (stereo not given)	/	/	/	/	.	.
O=C(Nc1ccccc1)c1ccc(S(=O)(=O)N(CCO)CCO)cc1	.	.	.	.	.	.
COc1ccccc1-c1cc(C(=O)NC(C)C)no1	.	.	4	.	.	.
Cn1c(=O)[nH]c(=O)c2c1nc(Sc1nc3ccccc3s1)n2Cc1ccccc1	.	.	.	.	.	.
Cc1cc(N2C(=O)CC(N3CCN(C(c4ccccc4)c4ccccc4)CC3)C2=O)no1 (stereo not given)	98	78	.	.	.	.
COc1ccc(CNc2nc(NCc3ccc(OC)c(OC)c3)n(C(=O)c3cccs3)n2)cc1OC	71.4	.	.	.	.	.
CCCCC(=O)OCCNC(=O)c1cc2ccccc2oc1=O	.	59	.	.	.	.
CCCn1c(C)cc(C(=O)COC(=O)c2cc(S(=O)(=O)NCC(C)C)c(Cl)cc2Cl)c1C	.	66	.	.	.	.
CCc1cc2c(-c3ccccc3)cc(=O)oc2c(CN2CCOCC2)c1O	92	78	.	.	.	.
CC(=O)Nc1ccc(S(=O)(=O)Nc2c(C)n(C)n(-c3ccccc3)c2=O)cc1	.	.	.	.	.	.
Cc1ccccc1NC(=S)N(C)Cc1cccs1	.	75	.	.	.	.
COC(=O)c1cc(C(=O)OC)cc(S(=O)(=O)Nc2ccc(Cl)c(N)c2)c1	.	94.3	.	.	.	.
SMILES	CYP2C9 inhib	CYP2C19 inh	CYP2C9 activ	CYP2C19 activ	Plk1 PBD FP	PLK1 kinase inh
CC(C)NC(=O)c1cc(C(=O)c2cc(Cl)ccc2O)coc1=N	.	69	.	.	.	.
COC(=O)c1scc(C)c1NC(=O)C1CCCCC1	.	.	.	.	.	.
CCn1c(SCC(=O)N2CCCCC2)nc2c(c1=O)SC(C)C2 (stereo not given)	68.8	.	.	.	.	.
Oc1ccc(C=Nc2cccc3ncccc23)c(O)c1	.	.	.	.	.	.
CCOCCCNS(=O)(=O)c1ccc(OC)c(Cl)c1Cl	/	/	/	/	.	.
COc1ccccc1OCCn1c(C(C)O)nc2ccccc21 (stereo not given)	.	85.2	.	.	.	.

Screening data as filed in PubChem BioAssay.
